In PubChem BioAssay (Tox21):
Values joined by “and” are separate entries in the source; they are usually repeats but may differ in a detail not shown here. Identical values can stand only once. Records with an inconclusive call do not appear. More than one record can exist for a structure, and the calls need not agree. Active and inactive are the calls of the source. Unless noted, calls follow the shape of the dose curve; as a rule, active = well fitted curve in the direction sought with a large enough effect in the repeat runs; inconclusive = weak or mixed curves; inactive = no such curve, though single readings can be large; an effect the other way counts as inactive or inconclusive.

Columns and labels:
[1] = biological target: Progesterone receptor (Homo sapiens) (UniProt P06401); experiment: qHTS assay to identify small molecule agonists of the progesterone receptor (PR) signaling pathway (AID 1346784; calls by dose curve; also: nearly all actives have a fitted effect of over 30% in size)
Procedure, shortened: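 Agonist qHTS: compounds pinned onto 3,000 PR-UAS-bla HEK 293T cells per well in charcoal-stripped serum medium, 16hr at 37C, then beta-lactamase activity measured by LiveBLAzer FRET fluorescence after 2 hours at room temperature.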

[2] = biological target: Progesterone receptor (Homo sapiens) (UniProt P06401); experiment: qHTS assay to identify small molecule antagonists of the progesterone receptor (PR) signaling pathway (AID 1346795; active = well fitted inhibition curve with a large enough effect in the signal ratio in the repeat runs, not every such curve was filed as active; the % refers to the signal ratio; also: potency is read from the fitted curve at half-maximal effect)
Procedure, shortened: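 Antagonist mode with agonist R5020 at 1 nM final and 16 hr incubation at 37C. Reporter was beta-lactamase driven by UAS in HEK293T (PR-UAS-bla), 2% charcoal-stripped serum; signal from LiveBLAzer FRET substrate, 2 hr at room temperature.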

[3] = qHTS assay to identify small molecule antagonists of the progesterone receptor (PR) signaling pathway - cell viability counter screen (AID 1346798); also: series mostly up to about 92 µM; nearly all actives have a fitted effect of over 50% in size
Procedure, shortened: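 Cytotoxicity read as CellTiter-Glo luminescence (30 min, room temperature) in the same wells as the beta-lactamase readout. HEK293T PR-UAS-bla cells in charcoal-stripped 2% FBS received compound and R5020, then 16 h at 37C, 5% CO2.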

[4] = qHTS assay to identify small molecule antagonists of the TGF-beta/Smad signaling pathway - cell viability counter screen (AID 1346824); also: nearly all actives have a fitted effect of over 50% in size
Procedure, shortened: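 SBE-bla HEK 293T cells were plated overnight at 37 C, then given compounds in DMSO plus TGF-beta1 (added as 0.25 ng/mL solution) for 5 hr. After the bla read, CellTiter-Glo was added to the same wells and luminescence read after 30 min at room temperature.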

[5] = qHTS assay to identify small molecule agonists of the TGF-beta/Smad signaling pathway - cell viability counter screen (AID 1346829); also: top concentration of the series differs between compounds; nearly all actives have a fitted effect of over 45% in size
Procedure, shortened: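 In parallel with the Smad reporter read, viability of HEK 293T cells stably carrying SBE-bla is quantified by ATP luminescence following 5 hr compound treatment.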

[6] = qHTS assay to identify small molecule agonists of the TGF-beta/Smad signaling pathway (AID 1346859; active = well fitted activation curve with a large enough effect in the signal ratio in the repeat runs, not every such curve was filed as active; the % refers to the signal ratio; also: series mostly up to about 77 µM)
Procedure, shortened: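 Fluorescence (ex 405 nm; em 460 and 530 nm) was read 2 h after LiveBLAzer FRET substrate at RT. The preceding compound treatment of overnight-plated SBE-bla HEK293T cells lasted 5 h at 37 C.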

[7] = Human pregnane X receptor (PXR) small molecule agonists, qHTS cell viability counter screen (AID 1346977); also: nearly all actives have a fitted effect of over 50% in size; also: potency is read from the fitted curve at half-maximal effect
Procedure, shortened: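 Same-well viability read: CellTiter-Fluor added after 23 hr compound exposure, fluorescence measured 1 hr later. Cells were PXR-Luc HepG2 seeded at 2,000/well in 5% charcoal-stripped FBS medium, rested 5 hr before dosing at 37 C.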

[8] = Caspase-3/7 induction in HepG2 cells by small molecules, qHTS assay (AID 1346978); also: nearly all actives have a fitted effect of over 15% in size
Procedure, shortened: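 Wild-type HepG2 cells (2,000/well) were settled 5 h at 37 C, 5% CO2, then exposed to compounds in DMSO for 17 h. Caspase-3/7 activity was read by luminescence 30 min after adding Caspase-Glo 3/7 reagent at room temperature.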

[9] = Caspase-3/7 induction in CHO-K1 cells by small molecules, qHTS assay (AID 1346980); also: nearly all actives have a fitted effect of over 15% in size
Procedure, shortened: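 Wild-type cells were seeded at 1,500 per well and settled 5 hr at 37 C, 5% CO2, then exposed to DMSO-dissolved compounds for 17 hr. Caspase-Glo 3/7 reagent was added, and luminescence was read after 30min at room temperature.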

[10] = Caspase-3/7 induction in HepG2 cells by small molecules, qHTS cell viability counter screen (AID 1346981); also: nearly all actives have a fitted effect of over 30% in size; also: potency is read from the fitted curve at half-maximal effect
Procedure, shortened: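 Multiplexed with the caspase-3/7 assay: HepG2 cells, 16 hr compound treatment, CellTiter-Fluor viability detection by fluorescence.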

[11] = biological target: Acetylcholinesterase (Homo sapiens) (UniProt P22303); experiment: Acetylcholinesterase (AChE) small molecule antagonists: colormetric cell-based qHTS assay (AID 1347395; calls by dose curve; also: nearly all actives have a fitted effect of over 30% in size; also: potency is read from the fitted curve at half-maximal effect)
Procedure, shortened: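 Colorimetric readout: DTNB quantifies thiocholine from acetylthiocholine hydrolysed by endogenous AChE of SH-SY5Y cells (2,000/well, plated overnight). Compound pretreatment 30 min, substrate incubation 90 min, both 37 C.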

[12] = qHTS assay to identify small molecule agonists of the estrogen receptor alpha (ER-alpha) signaling pathway in the presence of an antagonist - cell viability counter screen (AID 1259386);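 also: cells exposed to compounds for 22 h at 37 °C before the viability read; nearly all actives have a fitted effect of over 30% in size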; also: potency is read from the fitted curve at half-maximal effect
Procedure, shortened: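 ICI-182,780 at 10.0nM final accompanies the compound titration (15 concentrations, 22hr, 37C) on VM7Luc4E2 cells. The CellTiter-Fluor fluorescence readout runs in the same wells as the luciferase assay.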

[13] = qHTS assay to identify small molecule agonists of the progesterone receptor (PR) signaling pathway - cell viability counter screen (AID 1346799; calls by dose curve; also: nearly all actives have a fitted effect of over 45% in size; also: potency is read from the fitted curve at half-maximal effect)
Procedure, shortened: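 Cytotoxicity measured by CellTiter-Glo luminescence (30 min, RT) in the same wells as the PR beta-lactamase agonist read. Those HEK293T cells had 16 h compound treatment at 37 C in 2% charcoal-stripped FBS medium.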

[14] = biological target: Thyrotropin-releasing hormone receptor (Homo sapiens) (UniProt P34981); experiment: qHTS assay to identify small molecule antagonists of the thyrotropin-releasing hormone receptor (TRHR) signaling pathway (AID 1346877; active = well fitted inhibition curve with a large enough effect in the repeat runs, not every such curve was filed as active; also: series mostly up to about 51 µM)
Procedure, shortened: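 Screening used HEK293 cells engineered with TRHR, with a brief 5 min room-temperature compound exposure preceding addition of TRH to 1 nM. The read-out was kinetic calcium-dye fluorescence, concentration-response from 15 doses in triplicate.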

[15] = biological target: Thyrotropin-releasing hormone receptor (Homo sapiens) (UniProt P34981); experiment: qHTS assay to identify small molecule agonists of the thyrotropin-releasing hormone receptor (TRHR) signaling pathway (AID 1346891; calls by dose curve; also: series mostly up to about 58 µM)
Procedure, shortened: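 Agonist-mode intracellular calcium readout: kinetic fluorescence over 3 min at 1 s intervals after compound addition to TRHR-HEK293 cells (18 h seeded, 2 h dye-loaded at 37 C). Fifteen concentrations, triplicates.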

[16] = Caspase-3/7 induction in CHO-K1 cells by small molecules, qHTS cell viability counter screen (AID 1346979); also: nearly all actives have a fitted effect of over 35% in size; also: potency is read from the fitted curve at half-maximal effect
Procedure, shortened: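 Cytotoxicity counter screen: CellTiter-Fluor added to compound-treated wild-type CHO-K1 cells at 16 h (37C, 5% CO2), fluorescence measured 1 h later; same wells as caspase-3/7 measurement.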

[17] = biological target: Nuclear receptor subfamily 1 group I member 2 (Homo sapiens) (UniProt O75469); experiment: Human pregnane X receptor (PXR) small molecule agonists, qHTS assay (AID 1346982); also: nearly all actives have a fitted effect of over 35% in size; also: potency is read from the fitted curve at half-maximal effect
Procedure, shortened: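 We seeded PXR-Luc HepG2 cells in assay medium containing 5% charcoal-stripped FBS, added compounds 5 hr later, incubated 24 hr, and read luminescence with ONE-Glo reagent.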

Measured: Potency
% is scaled to controls: 0 for no effect and ±100 for the full control effect.

Thyrotropin-releasing hormone receptor (Homo sapiens), sequence (P34981 whole entry, looked up): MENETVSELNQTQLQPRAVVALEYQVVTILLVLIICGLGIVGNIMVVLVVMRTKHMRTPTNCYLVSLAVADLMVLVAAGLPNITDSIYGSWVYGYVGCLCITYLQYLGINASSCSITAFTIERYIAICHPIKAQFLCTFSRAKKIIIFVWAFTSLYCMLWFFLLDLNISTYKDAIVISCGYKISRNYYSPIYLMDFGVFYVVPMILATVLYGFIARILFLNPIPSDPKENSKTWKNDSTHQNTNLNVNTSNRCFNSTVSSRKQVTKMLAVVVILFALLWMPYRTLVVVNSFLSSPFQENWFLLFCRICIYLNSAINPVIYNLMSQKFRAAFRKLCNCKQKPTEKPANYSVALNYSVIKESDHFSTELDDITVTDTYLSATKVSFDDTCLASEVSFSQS
Nuclear receptor subfamily 1 group I member 2 (Homo sapiens), sequence (O75469 whole entry, looked up): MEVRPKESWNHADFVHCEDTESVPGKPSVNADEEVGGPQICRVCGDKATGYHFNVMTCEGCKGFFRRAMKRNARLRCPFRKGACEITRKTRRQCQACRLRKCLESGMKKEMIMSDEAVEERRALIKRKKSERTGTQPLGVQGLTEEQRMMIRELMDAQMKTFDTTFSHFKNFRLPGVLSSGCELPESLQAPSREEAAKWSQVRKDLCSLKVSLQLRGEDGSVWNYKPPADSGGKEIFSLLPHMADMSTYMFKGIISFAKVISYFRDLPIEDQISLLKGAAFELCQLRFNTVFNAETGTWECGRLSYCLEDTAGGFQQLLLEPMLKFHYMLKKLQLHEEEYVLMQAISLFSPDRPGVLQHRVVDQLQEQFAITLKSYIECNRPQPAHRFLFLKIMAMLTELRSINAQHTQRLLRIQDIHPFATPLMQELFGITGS
Progesterone receptor (Homo sapiens), sequence (P06401 whole entry, looked up): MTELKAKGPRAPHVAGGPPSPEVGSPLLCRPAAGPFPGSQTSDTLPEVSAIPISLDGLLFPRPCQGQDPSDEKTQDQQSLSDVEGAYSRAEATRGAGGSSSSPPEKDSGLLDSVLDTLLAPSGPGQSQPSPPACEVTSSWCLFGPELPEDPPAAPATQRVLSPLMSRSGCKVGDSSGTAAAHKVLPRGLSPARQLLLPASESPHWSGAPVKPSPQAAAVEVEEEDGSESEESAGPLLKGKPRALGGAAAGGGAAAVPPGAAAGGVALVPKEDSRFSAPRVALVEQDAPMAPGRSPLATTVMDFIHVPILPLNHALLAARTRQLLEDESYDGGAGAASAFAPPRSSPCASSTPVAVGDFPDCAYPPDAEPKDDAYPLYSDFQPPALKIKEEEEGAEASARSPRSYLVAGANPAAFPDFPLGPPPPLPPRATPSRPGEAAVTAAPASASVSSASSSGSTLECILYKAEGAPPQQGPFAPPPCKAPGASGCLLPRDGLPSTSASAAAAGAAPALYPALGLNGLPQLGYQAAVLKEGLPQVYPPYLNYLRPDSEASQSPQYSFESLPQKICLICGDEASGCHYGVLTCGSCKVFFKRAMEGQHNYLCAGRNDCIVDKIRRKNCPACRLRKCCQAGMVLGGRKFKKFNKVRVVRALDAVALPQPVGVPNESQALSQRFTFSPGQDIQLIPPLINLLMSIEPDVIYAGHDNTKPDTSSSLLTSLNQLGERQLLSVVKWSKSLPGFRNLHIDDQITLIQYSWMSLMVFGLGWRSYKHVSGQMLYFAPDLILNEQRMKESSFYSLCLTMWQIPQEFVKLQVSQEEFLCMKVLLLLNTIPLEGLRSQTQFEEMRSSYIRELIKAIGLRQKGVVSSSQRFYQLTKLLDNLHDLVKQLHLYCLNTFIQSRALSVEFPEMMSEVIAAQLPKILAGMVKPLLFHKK
Acetylcholinesterase (Homo sapiens), sequence (P22303 whole entry, looked up): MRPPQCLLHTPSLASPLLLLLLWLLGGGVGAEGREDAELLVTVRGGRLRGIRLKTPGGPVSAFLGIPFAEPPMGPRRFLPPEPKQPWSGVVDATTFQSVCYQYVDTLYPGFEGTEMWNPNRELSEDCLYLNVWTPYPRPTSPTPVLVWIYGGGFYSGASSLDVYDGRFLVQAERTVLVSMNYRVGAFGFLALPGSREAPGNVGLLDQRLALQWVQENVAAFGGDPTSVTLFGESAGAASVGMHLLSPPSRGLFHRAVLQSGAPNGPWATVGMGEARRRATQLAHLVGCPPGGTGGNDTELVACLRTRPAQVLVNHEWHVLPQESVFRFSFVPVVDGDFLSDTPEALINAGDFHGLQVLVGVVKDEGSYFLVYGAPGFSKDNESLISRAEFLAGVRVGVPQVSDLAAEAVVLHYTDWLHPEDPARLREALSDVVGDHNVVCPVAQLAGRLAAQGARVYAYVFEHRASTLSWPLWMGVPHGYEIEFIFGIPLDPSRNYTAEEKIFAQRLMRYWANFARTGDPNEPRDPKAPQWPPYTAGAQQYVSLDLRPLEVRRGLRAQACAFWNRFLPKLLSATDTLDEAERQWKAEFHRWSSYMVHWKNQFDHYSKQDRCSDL

CCCCCCCCCCn1cc[n+](C)c1
active: [2] 31.4 µM and 48.5 µM and 27.3 µM | [7] 2.76 µM | [11] 39.8 µM [middle of 6 runs]
inactive: [1] | [3] | [4] | [5] | [6] | [8] | [9] | [10]

COP(=O)(OC)C(O)C(Cl)(Cl)Cl (stereo not given)
not listed: [2] | [11] | [17]
inactive: all other assays above

CC[n+]1ccccc1
inactive and 6.06 µM (active): [7]
inactive and 763 nM (active): [16]
inactive and 48.2 µM (active): [13]
inactive and 19.2 µM (active): [10]
inactive and 1.21 µM (active): [17]
inactive and 42.9 µM (active): [12]
not listed: [3] | [14] | [15]
inactive: all other assays above

Nc1ccc(Cl)cc1
inactive and 62.2 µM (active): [17]
not listed: [2]
inactive: all other assays above

O=C(O)c1nc(Cl)ccc1Cl
not listed: [14] | [15]
inactive: all other assays above
